Results published in PubChem BioAssay (NCI).
The panel holds about 83,000 compounds, 20% with a hit somewhere; the sample as a whole holds those more often.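 Cell lines were cultured in 96-well plates, exposed to a single compound concentration, and assessed for percent growth 48 hours later.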 Values without a mark were called inactive.

What follows are molecules tested on NCI/ADR-RES ovarian (assay: NCI-60 one-dose screen, 48 h (100 = growth as untreated, 0 = no growth, -100 = all killed)). Conditions: 10 µM unless noted.
Method: Growth inhibition of the NCI/ADR-RES human […] tumor cell line is measured as a screen for anti-cancer activity. Cells are grown in 96 well plates and exposed to the test compound for 48 hours. Compounds are tested at a single concentration, which is 10^-5 M for most compounds. The reported endpoint is percent growth (GI% or GIPRCNT), where numbers from 0 - 100% represent growth inhibition, and numbers from -100% - 0 represent cell death. For example, a value of 40 represents 60% growth inhibition. A value of 0 means no net growth occurred over the course of the experiment. A value of -40 indicates 40% of cells at the beginning of the experiment died by the end of the experiment. A value of -100 means all cells are dead at the end of the experiment.
NCI-60 Human Tumor Cell Lines Screen was performed using the standard one-dose NCI protocol, which is described in more detail at https://dtp.cancer.gov/discovery_development/nci-60/default.htm.
Compounds with GIPRCNT values below 10 were considered active. Activity score was based on GIPRCNT using the following formula: […]
Score is 0 for GIPRCNT values of 100 or above, 50 for GIPRCNT values of 0, and 100 for GIPRCNT values of -100.

Compound | growth
CC(C)(C)c1ccc([I+]c2ccc(C(C)(C)C)cc2)cc1 | 90.2%
O=c1c(N=Nc2nccs2)c(-c2ccccc2)[nH]n1-c1nc(-c2ccccc2)cs1 | 10.1%
COc1cc(/C=C/C(=O)c2ccc(F)cc2)ccc1OCCCCOc1cc2c(cc1OC)C(=O)N1CCCC1C=N2 (stereo not given) | 27.1%
O=C(CN1C(=O)NC(c2ccccc2)(c2ccccc2)C1=O)c1ccc(N2CCCC2)cc1 | 67.2%
CC(C)(C)C(=O)CCCCCCCC/C=C/CCCC(O)c1ccco1 (stereo not given) | 108%
CCCCCN1CCN(C(CC(=O)c2ccccc2)C(=O)c2ccccc2)CC1 (stereo not given) | 99%
COC(=O)c1ccc2[nH]c(O)c(C(=Nc3ccc(N(C)C(=O)CN4CCN(C)CC4)cc3)c3ccc([N+](=O)[O-])cc3)c2c1 | 104%
C=CCNC(=S)NNc1ccc([N+](=O)[O-])cn1 | 95.9%
COc1ccc(C2C3(C#N)C(N)=NC(=C(C#N)C#N)C23C#N)cc1OC (stereo not given) | 114%
C/C(CCC(=O)O)=N/Nc1ccc([N+](=O)[O-])cc1 | 49.6%
CC(C)OC(=O)Nn1cnc2ccccc21 | 110%
COC(=O)C(N)CC(C)C (stereo not given) | 106%
C=CCSc1nnc(COc2ccc3c(C)c(Cc4ccccc4)c(=O)oc3c2C)o1 | 98%
O=c1oc2ccc3ccccc3c2cc1-c1ccnc2[nH]c(=S)[nH]c(=O)c12 | 94.8%
CCCCN(CCC)CCCCCCCCCCN1CCCc2ccccc21 | 90.1%
Cc1[nH]n(C(=S)Nc2nc3cc(Cl)c(F)cc3s2)c(=O)c1N=Nc1ccc(F)c(Cl)c1 | 103%
COc1cc(NC(C)CCCN)c2nc(C)ccc2c1OC (stereo not given) | 101%
Nc1ccc(S(=O)(=O)Nc2cc(F)cc(F)c2)cc1 | 117%
Cn1c2ccccc2c2ccccc21 | 101%
CCN(CC)CCNc1ncnc2c1cnn2-c1ccc(Cl)cc1 | 91.4%

Compound | growth
COc1ccc(CN2C(=O)/C(=C\C(=O)c3ccc(OCCN4CCCC4)cc3)c3ccccc32)cc1 | 85.8%
CC1C(=O)CCCC1=O | 113%
CCCCCc1ccnc(CC(=O)c2ccc(OC)cc2)c1 | 108%
O=C1Nc2c(c(=O)n(-c3ccccc3)c3ccccc23)C(c2ccc(Cl)cc2)N1 (stereo not given) | 99.7%
CCCOC(=O)c1c(C)n(C)c2scc[n+]12 | 78.9%
CC(O)CN(CCO)CCN(CCO)CC(C)O (stereo not given) | 112%
CC(=O)CCS(=O)c1ccccc1 (stereo not given) | 99.1%
COC(=O)C(Cc1cnc[nH]1)N1CC(=O)N2[C@@H](c3ccccc3)SC[C@H]2C1=O (stereo not given in full) | 107%
CCOc1ccc(Br)cc1/C=C(\C#N)c1ccc([N+](=O)[O-])cc1 | 85.2%
CNc1ccc(Nc2ccc(S(=O)(=O)O)cc2)c2c1C(=O)c1ccccc1C2=O | 108%
O=C(CBr)OCc1ccc([N+](=O)[O-])o1 | 101%
COc1ccc(-c2nc(SCC(C)C)nc(Nc3ccc([N+](=O)[O-])cc3)c2C#N)cc1 | 101%
CC(C)OC(=O)[C@H](C)N[P@@](=O)(OC[C@@]1(C)O[C@@H](n2cc(F)c(N)nc2=O)C[C@@H]1O[P@](=O)(N[C@@H](C)C(=O)OC(C)C)Oc1ccccc1)Oc1ccccc1 | 103%
CCCCCCCCCCCCCCCCCC(=O)Nc1ccc(O)cc1 | 95.4%
COc1cc(-c2nn(-c3ccc(NC(=O)Nc4ccc(Cl)c(Cl)c4)cc3)cc2-c2ccncc2)ccc1Cl | 16.1%
CCC(CCCN1C(=O)c2ccccc2C1=O)Nc1cc(OC)cc2c(C)ccnc12 (stereo not given) | 121%
CC(=O)Nc1ccc(S(=O)(=O)Cl)cc1 | 116%
COC(=O)c1ccc2[nH]c(O)c(C(=Nc3ccc(N(C)C(=O)CN4CCN(C)CC4)cc3)c3ccc4c(c3)OCO4)c2c1 | 104%
CSC1=Nc2c(c(C)c(-c3ccccc3)n2CCCCl)C2=NC(=O)CN12 | 58%
O=C(Nc1ccc(-n2cc(-c3ccncc3)c(-c3ccc(Cl)c(O)c3)n2)cc1)c1ccc(Cl)c(C(F)(F)F)c1 | 29.4%
